Laboratory results reported in PubChem BioAssay (NCATS).
Records with an inconclusive call do not appear. Activity calls are given as the source filed them. Calls follow the shape of the dose curve; as a rule, active = well fitted inhibition curve with a large enough effect; inconclusive = small, poorly fitted or top-dose-only effect; inactive = flat fitted curve, though single readings scatter.

System: MCC-13
Test: qHTS assay to identify novel small-molecules to repurpose for Merkel cell carcinoma treatment (AID 1296009); also: nearly all actives have a fitted effect of over 60% in size
Details: MCC and control cell lines, CellTiter-Glo viability, 72 h; series mostly up to 46 µM
Outline: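 Dose-response viability screen; 72 hr exposure at 37 degree celsius; CellTiter-Glo added, 10 min room temperature, luminescence read; RLUs scaled between no-cell and DMSO wells.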

SMILES	outcome
Nc1ccccc1	inactive
CC(C)N(CCC(C(N)=O)(c1ccccc1)c1ccccn1)C(C)C (centres undefined)	inactive
C=C(C)[C@H]1CN[C@H](C(=O)O)[C@H]1CC(=O)O	inactive
CN1C(=O)CCS(=O)(=O)C1c1ccc(Cl)cc1 (centres undefined)	inactive
CNC(C)(C)Cc1ccccc1	inactive
CC1(C)C(C=C(Cl)Cl)C1C(=O)OC(C#N)c1cccc(Oc2ccccc2)c1 (centres undefined)	inactive
O=C1c2ccccc2C(=O)c2ccccc21	inactive
O=C1c2ccccc2C(=O)C1C(=O)C(c1ccccc1)c1ccccc1	inactive
C[C@]12CC[C@@H]3c4ccc(OC(=O)N(CCCl)CCCl)cc4CC[C@H]3[C@@H]1CC[C@@H]2OP(=O)(O)O	inactive
COC(=O)[C@@H](N)CCCN/C(N)=N/[N+](=O)[O-]	inactive
CCC1(c2ccc(N)cc2)CCC(=O)NC1=O (centres undefined)	inactive
O=C(O)CCCc1ccc(N(CCCl)CCCl)cc1	inactive
NNc1ccccc1	inactive
CCc1cc2c(s1)-n1c(C)nnc1CN=C2c1ccccc1Cl	inactive
NC(=O)c1cc([N+](=O)[O-])cc([N+](=O)[O-])c1	inactive
COP(=S)(OC)Oc1cc(Cl)c(Cl)cc1Cl	inactive
c1ccc(CN2CCNCC2)cc1	inactive

SMILES	outcome
C[N+]1(CCF)[C@@H]2CC[C@H]1CC(OC(=O)C(O)(c1ccccc1)c1ccccc1)C2 (some centres undefined)	inactive
CCN(CCO)CCn1c(Cc2ccccc2)nc2c1c(=O)n(C)c(=O)n2C	inactive
CC(C)(C)NCC(O)c1cc(Cl)c(N)c(C(F)(F)F)c1 (centres undefined)	inactive
O=C1OC(c2ccc(O)c(S(=O)(=O)O)c2)(c2ccc(O)c(S(=O)(=O)O)c2)c2c(Br)c(Br)c(Br)c(Br)c21	inactive
C=CCN1C[C@H](C)N([C@H](c2ccc(C(=O)N(CC)CC)cc2)c2cccc(OC)c2)C[C@H]1C	inactive
CCCCCCCCCC(=O)O[C@H]1CC[C@H]2[C@@H]3CCC4=CC(=O)CC[C@@H]4[C@H]3CC[C@]12C	inactive
CC(NC(C)(C)C)C(=O)c1cccc(Cl)c1 (centres undefined)	inactive
O=c1[nH]oc2c1CCNC2	inactive
CC(=O)OCC1=C(C(=O)O)N2C(=O)[C@@H](N)[C@H]2SC1	inactive
O=P1(N(CCCl)CCCl)NCCCO1 (centres undefined)	inactive
COc1ccc2c3c1O[C@H]1[C@H](O)CC[C@H]4[C@@H](C2)N(C)CC[C@@]341	inactive
CN1CC[C@]23c4c5ccc(O)c4O[C@H]2[C@@H](O)CC[C@H]3[C@H]1C5	inactive
COc1cc(OC)c(OC)cc1C=O	inactive
Oc1ccc(Cl)cc1	inactive
CC(C)c1cccc(C(C)C)c1O	inactive
CNCC(=O)c1ccc(O)c(O)c1	inactive
CCOC(=O)CC(SP(=S)(OC)OC)C(=O)OCC (centres undefined)	inactive
